Results reported in PubChem BioAssay AID1508624 (National Center for Advancing Translational Sciences (NCATS), 2021).
The campaign covered roughly 48,000 compounds. About 120 (0.25%) were called active. Roughly 4% stayed inconclusive and do not appear here. The call rests on the fitted dose curve; in most records, active means well fitted activation curve with a large enough effect; inconclusive means small, poorly fitted or top-dose-only effect, or another doubt; inactive means no such curve, though single readings can be large or run the other way. The entries come from a sample that favours actives as a whole.

experiment: Primary qHTS for Identification of Small Molecule Activators of Huntingtin-Antisense Promoter Activity; details: HEK293 HTT-AS promoter firefly luciferase reporter, 24 h; series mostly up to 57.5 µM; activity change, positive = activation: at the top concentration; further: nearly all actives have a fitted effect of over 55% in size
Procedure, shortened: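 Quantitative HTS used concentration series of up to 57.5 uM final on HEK293 luciferase reporter cells, 24 h at 37 degrees C. Readout was Dual-Glo firefly luminescence.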

Activity change, positive = activation, inactive:
O=C(C1CC1)N1CCc2cc(Br)cc(S(=O)(=O)N3CCN(c4ccccc4F)CC3)c21 -14.5%
CC(C)CNc1ncnc2c1nnn2C 5.96%
COc1cccc(CNC(=O)Cn2ncn3c(cc4ccccc43)c2=O)c1 4.19%
CC(C)c1ccc(C2CC(=O)N3CN(C4CCCCC4)CSC3=C2C#N)cc1 (stereo not given) -23%
C=C1CCC2[C@](C)(CO)C(O)CC[C@]2(C)C1CC=C1C(=O)OCC1O (stereo not given in full) -4.74% [at 116 µM, percent change from vehicle, -100% = no light]
Cc1ccc(C)c(N2C(=O)N(Cc3c(F)cccc3Cl)c3ccccc3S2(=O)=O)c1 -7.55%
Cc1ccc(OC(=O)CSc2nnc(-c3cccs3)o2)cc1 18.6%
Cn1c(=O)c(=O)n(C)c2cc(NC(=O)c3ccccc3Br)ccc21 -0.646%
Cc1cccc(N2CCN(C(=O)Cn3ncc4c5ccccc5n(C)c4c3=O)CC2C)c1 (stereo not given) -6.74%
CSc1nc(Nc2ccc(F)cc2)cc(-c2ccccc2)n1 -31.3%
COc1ccc(-c2c3c(=O)n(C)c(=O)n(C)c3c3c(C)nc4ccccc4n23)cc1 -13.8%
COc1ccc(-n2c(=O)c3ccccc3n(Cc3ccccc3Cl)c2=O)cc1 -22.4%
CCCC(=O)N1CCN(c2nc3c(OC)ccc(C)c3s2)CC1 -10.6%
COc1ccc(Cn2ccn(CC(=O)Nc3cc(C)ccc3C)c(=O)c2=O)cc1 -13.3%
Cc1ccc(S(=O)(=O)N2CCCc3cc(NS(=O)(=O)c4cc(C)ccc4C)ccc32)cc1 -26.5%
Cc1cc(C)cc(OCC(=O)Nc2c(C(=O)c3ccccc3)oc3ccccc23)c1 -4.18%
O=S(=O)(c1ccc2nc(N3CCN(c4cccc(Cl)c4)CC3)ccc2c1)N1CCCCC1 -6.05%
COCCNC(=O)c1ccc2c(c1)N=C(C)c1cc(C)ccc1S2 -31.8%
CCN(CC)CCNc1ncnc2c1cnn2-c1cc(Cl)ccc1C -12%
COc1ccc(NC(=O)COCc2cc(-c3ccco3)on2)cc1 7.49%
CCOC(=O)c1ccccc1NC(=O)c1nn(-c2ccc(OC)c(Cl)c2)c(=O)c2c1c1ccccc1n2C -3.59%
CSc1ccccc1-c1nnc(NC(=O)c2ccc3c(c2)OCCO3)o1 23.7%
Cc1ccc(S(=O)(=O)N(Cc2nc(-c3ccc(Cl)cc3)no2)C2CCCCC2)cc1 -26.2%
Cc1nnc(SCC(=O)NCc2ccccc2Cl)c2nn(-c3ccccc3)c(C)c12 -52.7%
CCCC(=O)Nc1ccc(NC(=O)c2sc3ccccc3c2Cl)cc1 -35.3%
CCOC(=O)C1CCCN(S(=O)(=O)c2cc(-c3cc(C)no3)ccc2OC)C1 (stereo not given) -4.74%
CC(C)(C)c1ccc(C(=O)NCC(c2ccc(Cl)cc2)N2CCOCC2)cc1 (stereo not given) -34.2%
CCOc1ccc(NC(=O)c2c(NC(=O)Cc3ccccc3)sc3c2CCC(C)C3)cc1 (stereo not given) -28.3%
Cc1cc(C)cc(NC(=O)CCCc2nc(-c3ccccc3Cl)no2)c1 -12.4%
COc1ccc(CNC(=O)Cn2nnc(-c3ccccc3F)n2)cc1 -9.07%
